Bioassay records from PubChem.
3T3 cytotox: cytotoxic compounds in NIH 3T3 cells; NIH 3T3 viability, CellTiter-Glo ATP luminescence, 48-72 h; Potency, µM (top dose mostly 96.7 µM), inactives show at the top dose activity change, negative = cytotoxicity, hits mostly inhibitors; 94,000 compounds, 4.3% hits; AID 1345082; note: nearly all actives have a fitted effect of over 55% in size
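Luminescent ATP readout (CellTiter-Glo, 10 min RT) after 48 or 72 hr compound exposure of NIH 3T3 cells seeded at 400 cells/well in 1536-well format; quantitative HTS.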
HEK293 tox: cytotoxic compounds in HEK 293 cells. Potency, µM (top dose mostly 115 µM), for inactives: top-dose activity change, negative = cytotoxicity, most hits filed as inhibitors. 94,000 compounds, 6.6% hits. HEK 293 viability, ATP luminescence (CellTiter-Glo), 48-72 h; note: nearly all actives have a fitted effect of over 60% in size
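Read-out: CellTiter-Glo ATP luminescence. Cells: HEK 293, 250 cells/well. Exposure: 48 or 72 hr, 37 degree Celsius.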
Luciferase inh: blocks purified firefly luciferase enzyme activity. P08659. purified P. pyralis luciferase, luminescence, biochemical. Potency, µM (top dose mostly 115 µM), hits mostly inhibitors. 76,000 compounds, 2.5% hits; note: nearly all actives have a fitted effect of over 65% in size
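Purified P. pyralis luciferase (10nM final) in 50mM Tris acetate pH 7.5, 10mM Mg acetate, 0.01% Tween-20, 0.05% BSA with 10uM D-luciferin and 10uM ATP. Compounds titrated qHTS. Luminescence imaged on CCD.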
hNpr1 antagonist: blocks ANP-stimulated signaling of human Npr1 receptor. P16066. HEK293 hNpr1 GloSensor cGMP, ANP-stimulated luminescence. Potency, µM (doses to about 46.3 µM), inactives show at the top dose activity change, negative = inhibition, usual class: inhibitors. 76,000 compounds, 1.6% hits; calls by dose curve; note: nearly all actives have a fitted effect of over 60% in size
Target sequence (P16066 whole entry, looked up): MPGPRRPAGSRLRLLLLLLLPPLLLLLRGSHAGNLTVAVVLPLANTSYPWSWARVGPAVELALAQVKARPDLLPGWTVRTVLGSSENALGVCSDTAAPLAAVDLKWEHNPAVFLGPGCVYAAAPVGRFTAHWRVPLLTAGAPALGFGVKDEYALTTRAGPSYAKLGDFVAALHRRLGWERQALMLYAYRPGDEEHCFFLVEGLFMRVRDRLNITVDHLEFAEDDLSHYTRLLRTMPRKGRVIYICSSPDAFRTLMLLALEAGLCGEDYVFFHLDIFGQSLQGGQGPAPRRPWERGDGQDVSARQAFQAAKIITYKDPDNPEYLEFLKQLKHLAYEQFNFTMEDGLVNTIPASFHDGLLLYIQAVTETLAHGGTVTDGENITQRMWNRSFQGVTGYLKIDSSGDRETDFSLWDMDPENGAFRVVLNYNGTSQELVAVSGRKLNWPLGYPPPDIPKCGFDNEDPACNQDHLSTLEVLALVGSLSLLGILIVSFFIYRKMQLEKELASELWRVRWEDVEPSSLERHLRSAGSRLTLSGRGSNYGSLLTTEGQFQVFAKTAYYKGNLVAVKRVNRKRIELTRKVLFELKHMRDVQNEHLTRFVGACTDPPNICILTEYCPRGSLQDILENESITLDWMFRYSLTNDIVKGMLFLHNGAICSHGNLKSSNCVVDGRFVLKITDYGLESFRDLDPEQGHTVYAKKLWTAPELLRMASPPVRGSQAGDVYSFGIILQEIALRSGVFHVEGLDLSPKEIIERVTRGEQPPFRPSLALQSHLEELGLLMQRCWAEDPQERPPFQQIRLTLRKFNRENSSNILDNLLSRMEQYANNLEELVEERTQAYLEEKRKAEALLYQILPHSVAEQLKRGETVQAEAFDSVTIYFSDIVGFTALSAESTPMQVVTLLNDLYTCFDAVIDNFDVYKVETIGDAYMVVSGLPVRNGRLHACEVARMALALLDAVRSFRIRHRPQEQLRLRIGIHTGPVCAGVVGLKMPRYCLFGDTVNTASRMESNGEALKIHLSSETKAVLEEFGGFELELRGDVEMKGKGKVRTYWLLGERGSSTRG
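HEK293 cells stably expressing human Npr1 and cGMP GloSensor pGS-40F, loaded 2 h with 2% GloSensor reagent, given compound 30 min at room temperature. Luminescence read before and 20 min after 0.1 nM hNppA.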
GPT2 inh: GPT2 alanine aminotransferase inhibition; Q8TD30; Recombinant GPT2, coupled pyruvate oxidase/HRP Amplex Red fluorescence; Potency, µM (doses to about 57.7 µM), without a hit: at the top dose activity change, negative = inhibition, actives largely listed as inhibitors; 100,000 compounds, 0.25% hits; AID 1671188; note: nearly all actives have a fitted effect of over 60% in size
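Fluorescence of coupled pyruvate oxidase/HRP/Amplex Red system (50uM Amplex, 30 min, dark) reports pyruvate formed by GPT2. Enzyme reaction: 10ng/uL GPT2, 2mM L-alanine, 250uM a-KG, 30 min room temperature, pH 7.5; 50uM AOA control.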
* = called active by the depositor; i = inactive; ? = inconclusive; nt = no result given; [ ] = dose if it differs, or a comment. Rows were chosen to be rich in hits. Some 10% of all compounds tested hit in one or more screens of this group. Unless noted, calls come from the whole dose curve; as a rule, active = well fitted curve in the direction sought with a large enough effect; inconclusive = small, poorly fitted or top-dose-only effect, or another doubt; inactive = no such curve, though single readings can be large; an effect the other way counts as inactive or inconclusive. % is set by controls: 0 for no effect and ±100 for the full control effect; potency is the fitted concentration of half-maximal effect.

SMILES | 3T3 cytotox | HEK293 tox | Luciferase inh | hNpr1 antagonist | GPT2 inh
CNC(=O)[C@H]1C[C@]2(CCCCN(CCO)C2=O)N(C(=O)Cc2cccs2)[C@H]1c1ccco1 | ? | 35µM* | nt | nt | nt
Cn1nccc1CN1CCCC2(COc3ccccc3C(=O)N2)C1 (centres undefined) | 8.9µM* | 28µM* | i | ? | i
CSCC(=O)N1CCCC(CCc2cccc(F)c2)C1 (centres undefined) | ? | 20µM* | ? | -19% | ?
COc1ccc(C(=O)Nc2ccc([C@H]3OCC(=O)N(Cc4nccn4C)[C@@H]3CO)cc2)cc1 | -16% | -18% | 40µM* | 6% | 2%
COc1cccc(-c2ccc(CN3CCCC(NC(=O)C4CCCC4)C3)cc2)c1 (centres undefined) | 35µM* | 20µM* | nt | nt | nt
Cc1cccc(C(=O)N2CCC(Cc3nncn3CC3CC3)CC2)c1 | -25% | -8% | i | -6% | i
C[S+](=O)([O-])c1cccc(-c2ccc3ncn(-c4ccc(F)cc4F)c(=O)c3n2)c1 | ? | ? | i | 0%[70.6 µM] | -15%[88.5 µM]
Cn1ncc2c(C(=O)NCCCNC(=O)OC(C)(C)C)cc(-c3ccccc3F)nc21 | ? | 45µM* | nt | nt | nt
COc1ccc(CN2CC(Oc3ccccc3C(=O)NCc3ccccc3)C2)c(OC)c1 | ? | 50µM* | i | ? | 0%
CCOC(=O)C1(Cc2ccccc2F)CCCN(C(=O)CCc2c[nH]c3ccccc23)C1 (centres undefined) | ? | 35µM* | i | ? | -15%
COCc1nc2nccc(-c3ccc4c(c3)OCCCO4)n2n1 | 0% | -3% | i | -7% | -8%
CN(C(=O)CN1C(=O)C(c2ccccc2)=NC12CCCCC2)c1ccccc1 | -8% | ? | i | -8% | i
COCCNc1ccc2nnc(-c3ccc(C)cn3)n2n1 | 112µM* | -4%[230 µM] | i | 3%[70.6 µM] | 3%[88.5 µM]
COc1ccccc1C(=O)N1CCC(C(=O)N2CCC(N3CCOC3=O)CC2)CC1 | -4% | -2% | nt | nt | i
O=C(NCCc1ccc(F)cc1)C1CCN(c2nccc(Nc3ccccc3F)n2)CC1 | ? | 28µM* | nt | nt | i
CC(C)CNc1ccc2c(n1)C(C)(C(=O)NCc1cccnc1)CN(Cc1ccccc1)C2 (centres undefined) | ? | ? | i | 6% | -5%
Cc1cnc(CC2CCN(S(=O)(=O)c3ccc4c(c3)CCC4)C2)n1CC1CC1 (centres undefined) | ? | 50µM* | i | ? | 4%
COCCNC(=O)c1ccc2nc(-c3cccc(C)n3)oc2c1 | ? | ? | nt | nt | -7%[88.5 µM]
COc1ccc(F)cc1-c1ccc(CN2CCCCC2C(=O)NCc2cccs2)cc1 (centres undefined) | 13µM* | ? | nt | nt | nt
COc1ccc(C(=O)N2CCC3(CC2)NCCc2c3[nH]c3ccccc23)cc1F | ? | 13µM* | i | 0% | i
COc1cccc(C2CCCCN2Cc2nc(CCc3ccccc3)no2)c1 (centres undefined) | -28% | -24% | i | 7% | -19%
O=C1COc2ccc(Nc3cccnc3)nc2CN1Cc1ccc(C(F)(F)F)cc1 | ? | 89µM* | i | -24%[70.6 µM] | -2%[88.5 µM]
Cc1nn(-c2ccc(C(F)(F)F)cc2)c(C)c1[C@@H]1C=C[C@@H](NC(=O)c2cccs2)C1 | 28µM* | ? | ? | -11%[70.6 µM] | -7%[88.5 µM]
OCC1CN(c2ncccn2)CC12CCN(Cc1c[nH]c3ccccc13)CC2 (centres undefined) | -11% | -5% | i | 1% | ?
Cn1ncc2c(C(=O)NCCCc3ccccc3)cc(-c3ccccc3F)nc21 | -32% | ? | nt | nt | nt
SMILES | 3T3 cytotox | HEK293 tox | Luciferase inh | hNpr1 antagonist | GPT2 inh
N[C@H]1CCN2C(=O)c3cc(-c4ccccc4F)ccc3NC(=O)[C@H]12 | -28%[138 µM] | -17%[172 µM] | i | -3%[70.6 µM] | -10%[88.5 µM]
Cc1cccc(S(=O)(=O)N2C[C@@H]3CCCN4CCC[C@@H]([C@H]34)[C@H]2CCCC(=O)N2CCOCC2)c1 | i | -3% | i | 1% | i
O=[S+]1([O-])NC2(CCN(Cc3cccc(C(F)(F)F)c3)C2)COc2ncccc21 (centres undefined) | -13% | -26% | nt | nt | -10%
COCCNc1ncc(-c2cccc(C(C)=O)c2)c2c1OCC2 | ? | ? | ? | 0%[70.6 µM] | 2%[88.5 µM]
Cc1oc(C(O)c2cncnc2)nc1C(=O)Nc1ccc2c(c1)NC(=O)CO2 (centres undefined) | ? | -11%[172 µM] | i | -1%[70.6 µM] | 1%[88.5 µM]
CSc1ccccc1-c1ccc(N2CCN(C)CC2)nn1 | i | 4% | 16µM* | -4% | i
COc1ccc(CNC(=O)C2CCCN2c2nccc(Nc3ccc(C)cc3)n2)cc1 (centres undefined) | ? | ? | nt | nt | i
COCc1nc(C2CCCN(C(=O)Cc3ccccc3C)C2)no1 (centres undefined) | i | -10% | i | 0% | i
CCc1ccc(NC(=O)c2ccc(CN3C(=O)NC4(CCOCC4)C3=O)cc2)cc1 | ? | ? | 13µM* | ? | i
COc1ccc(CN2CCc3nc(C(=O)NCc4ccncc4)oc3CC2)cc1 | ? | ? | i | ? | -9%[88.5 µM]
CCCNC(=O)N1CCCC1c1nc(CCOCC2CCOCC2)no1 (centres undefined) | -3% | i | nt | nt | i
CC(C)c1cc(C(=O)N2CCn3nc(C(=O)Nc4ccccc4)cc3C2)n[nH]1 | ? | ? | ? | 13µM* | -1%
CCC(=O)N1CCc2c(C(=O)Nc3cc(OC)cc(OC)c3)cccc21 | i | -4% | i | -1% | 1%
CC1Oc2ccc(NC(=O)c3ccc(F)cc3F)cc2CN(Cc2ccccc2Cl)C1=O (centres undefined) | ? | 50µM* | i | -21% | -7%
O=C(CCc1ccccc1)N1CCOCC12CCN(Cc1ccccc1)CC2 | 35µM* | ? | i | -11%[70.6 µM] | i
Fc1ccc(-c2noc([C@@H]3Cc4nc[nH]c4CN3Cc3cccs3)n2)cc1Cl | 50µM* | ? | 56µM* | -28%[70.6 µM] | i
CC(C)CNc1ccc2c(n1)C(C)(C(=O)Nc1ccncc1)CN(Cc1ccccc1)C2 (centres undefined) | 22µM* | 32µM* | i | -16%[70.6 µM] | -12%[88.5 µM]
CN(C)c1ccc(C(=O)NC2CCCN(c3cc(-c4ccccc4)[nH]n3)C2)cc1 (centres undefined) | ? | ? | 28µM* | -14% | -25%
CCOc1ccc(CC(=O)N2CCC3(CC2)N=C(c2ccc(Cl)cc2)NO3)cc1 | ? | ? | i | ? | 0%
COc1ccc(-c2noc([C@@H]3CCCN3C(=O)c3ccc(Cl)cc3OC)n2)cc1OC | -29% | ? | i | 0% | i
Cc1[nH]cnc1CN1CCc2nc(C(=O)Nc3cccc(C(F)(F)F)c3)oc2CC1 | ? | ? | i | -4%[70.6 µM] | i
